Several values for one entry are separate records, joined by “and”; a condition that tells them apart may be missing. Identical values can stand only once. Records with an inconclusive call do not appear. A structure can be active in one record and inactive in another. Activity calls are given as the source filed them. Unless noted, calls follow the shape of the dose curve; as a rule, active = well fitted curve in the direction sought with a large enough effect in the repeat runs; inconclusive = weak or mixed curves; inactive = no such curve, though single readings can be large; an effect the other way counts as inactive or inconclusive.
Molecular target: Androgen receptor (Homo sapiens) (UniProt P10275)
Sequence (P10275 whole entry, looked up): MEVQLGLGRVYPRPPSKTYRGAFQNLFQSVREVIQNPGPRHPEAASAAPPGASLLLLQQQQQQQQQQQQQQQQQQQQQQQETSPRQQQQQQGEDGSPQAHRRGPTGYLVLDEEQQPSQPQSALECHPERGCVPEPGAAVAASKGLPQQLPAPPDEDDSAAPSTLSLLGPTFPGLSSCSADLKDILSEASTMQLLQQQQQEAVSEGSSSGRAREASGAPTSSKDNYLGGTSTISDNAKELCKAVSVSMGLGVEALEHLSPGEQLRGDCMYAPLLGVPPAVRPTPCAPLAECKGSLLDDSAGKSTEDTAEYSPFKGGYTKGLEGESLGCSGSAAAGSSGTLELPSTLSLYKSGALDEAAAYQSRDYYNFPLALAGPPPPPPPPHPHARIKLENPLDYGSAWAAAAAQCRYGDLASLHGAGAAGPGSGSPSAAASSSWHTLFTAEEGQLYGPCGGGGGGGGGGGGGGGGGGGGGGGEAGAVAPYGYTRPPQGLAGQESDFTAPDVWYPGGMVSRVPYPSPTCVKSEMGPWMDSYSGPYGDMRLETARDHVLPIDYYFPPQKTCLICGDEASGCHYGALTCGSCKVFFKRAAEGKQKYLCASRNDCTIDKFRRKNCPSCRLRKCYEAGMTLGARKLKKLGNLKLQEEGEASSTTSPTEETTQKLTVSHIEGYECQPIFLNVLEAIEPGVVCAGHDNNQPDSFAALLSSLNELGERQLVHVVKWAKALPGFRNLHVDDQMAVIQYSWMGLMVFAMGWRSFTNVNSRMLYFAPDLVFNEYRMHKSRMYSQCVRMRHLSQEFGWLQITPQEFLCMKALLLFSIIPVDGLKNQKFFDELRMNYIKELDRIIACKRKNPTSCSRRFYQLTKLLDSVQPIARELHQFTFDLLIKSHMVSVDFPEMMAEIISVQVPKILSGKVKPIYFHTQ
Assay: qHTS assay to identify small molecule antagonists of the androgen receptor (AR) signaling pathway (AID 743035; active = well fitted inhibition curve with a large enough effect in the signal ratio in the repeat runs, not every such curve was filed as active; the % refers to the signal ratio; also: potency is read from the fitted curve at half-maximal effect)
Conditions: HEK293 AR-UAS-bla, R1881-stimulated, beta-lactamase FRET, 16 h; series mostly up to 58.5 µM; activity change, negative = inhibition: at the top concentration
How it was run: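 HEK293 cells stably carrying a UAS-driven beta-lactamase reporter (AR-UAS-bla GripTite) were plated for 4 h at 37C, then given compound and the agonist R1881 and incubated 16 h. Reporter activity was read by LiveBLAzer B/G FRET fluorescence after 2 h at room temperature.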
% is scaled to controls: 0 for no effect and ±100 for the full control effect.

Compound	Potency	activity change, negative = inhibition
CCCCCCCCCOC(=O)c1ccc(O)cc1	24.2 µM (active)	–
CCCCCCCCCCCCCCCC(=O)OC[C@H](O)[C@H]1OC(=O)C(O)=C1O	–	-3.11% (inactive)
CSc1ccc(/C=C2/C(C)=C(CC(=O)O)c3cc(F)ccc32)cc1	–	-4.14% (inactive)
CC(C)OC(=O)c1cc2c(OCC(O)CNC(C)(C)C)cccc2[nH]1 (centres undefined)	–	-8.39% (inactive)
CCCCN(CCCC)c1ccc(C(=O)c2ccccc2C(=O)O)c(O)c1	39.3 µM (active)	–
CN(C)c1ccc(C2(c3ccc(N(C)C)cc3)OC(=O)c3cc(N(C)C)ccc32)cc1	–	-10.1% (inactive)
CC1(C)CCC(C)(C)c2cc(C(=O)Nc3ccc(C(=O)O)cc3)ccc21	49 µM (active)	–
NNc1nc(-c2ccc([N+](=O)[O-])cc2)cs1	24.5 µM (active)	–

Molecular target: Androgen receptor (Homo sapiens) (UniProt P10275)
Assay: qHTS assay to identify small molecule agonists of the androgen receptor (AR) signaling pathway (AID 743036; active = well fitted activation curve with a large enough effect in the signal ratio in the repeat runs, with a control signal flat, not every such curve was filed as active; the % refers to the signal ratio)
Conditions: HEK293 AR-UAS-bla GripTite, beta-lactamase FRET ratio, 16 h; series mostly up to 62.4 µM; activation: at the top concentration
How it was run: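 Agonist activity was scored by beta-lactamase reporter fluorescence in stably transfected HEK293 cells exposed to compounds for 16 h at 37C and 5% CO2. Substrate loading took 2 h at room temperature.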

Compound	Potency	activation
CCCCCCCCCCCCCCCC(=O)OC[C@H](O)[C@H]1OC(=O)C(O)=C1O	inactive	–
CC1(C)CCC(C)(C)c2cc(C(=O)Nc3ccc(C(=O)O)cc3)ccc21	–	18.9% (inactive)
CCCCCCCCS(=O)C(C)Cc1ccc2c(c1)OCO2 (centres undefined)	–	-4.06% [at 79.1 µM] (inactive)

Molecular target: Androgen receptor (Homo sapiens) (UniProt P10275)
Assay: qHTS assay to identify small molecule agonists of the androgen receptor (AR) signaling pathway using the MDA cell line (AID 743040; also: nearly all actives have a fitted effect of over 20% in size)
Conditions: MDA-kb2 AR-luc cells, MMTV luciferase, 16 h; series mostly up to 70.3 µM; activity change: at the top concentration
How it was run: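 Human breast carcinoma MDA-kb2 reporter cells (MMTV-luc, AR/GR elements) were treated for 16 h at 37C in 0% CO2 following a 5 h settling period. Signal was quantified by ONE-Glo luminescence.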

Compound	activity change	Potency
CCCCCCCCCCCC(=O)NCCCN(C)C	-10.6% (inactive)	–
CCCCCCCCCOC(=O)c1ccc(O)cc1	-2.28% (inactive)	–
CCCCCCCCCCCCCCCC(=O)OC[C@H](O)[C@H]1OC(=O)C(O)=C1O	–	inactive
Oc1ccc(N=Nc2ccccc2)cc1	0.057% [at 95 µM, stronger effect = higher value] (inactive)	–
c1cc(C(c2ccc(OCC3CO3)cc2)c2ccc(OCC3CO3)cc2)ccc1OCC1CO1 (centres undefined)	-6.52% (inactive)	–
CC(C)OC(=O)c1cc2c(OCC(O)CNC(C)(C)C)cccc2[nH]1 (centres undefined)	-5.6% (inactive)	–
Cc1nc(-c2ccc3c(c2)CCN(CCC2CCC(NC(=O)/C=C/c4ccc(F)cc4)CC2)CC3)no1 (centres undefined)	-2.5% [at 32.5 µM, stronger effect = higher value] (inactive)	–
CC1(C)CCC(C)(C)c2cc(C(=O)Nc3ccc(C(=O)O)cc3)ccc21	-9.72% (inactive)	–
NNc1nc(-c2ccc([N+](=O)[O-])cc2)cs1	-9.57% (inactive)	–

System: not listed separately
Assay: qHTS assay to identify small molecule antagonists of the androgen receptor (AR) signaling pathway using the MDA cell line - cell viability counter screen (AID 743041; also: nearly all actives have a fitted effect of over 45% in size; also: potency is read from the fitted curve at half-maximal effect)
Conditions: MDA-kb2 viability, CellTiter-Fluor, 16 h, cells co-treated with R1881 androgen agonist; series mostly up to 70.3 µM; viability change, negative = cytotoxic: at the top concentration
How it was run: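 Same-well cytotoxicity was assessed by CellTiter-Fluor in MDA-kb2 AR-luc cells after 16 h of compound treatment under R1881 agonism.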

Compound	viability change, negative = cytotoxic	Potency
CCOC(=O)c1nc(C(Cl)(Cl)Cl)n(-c2ccc(Cl)cc2Cl)n1	-12.9% (inactive)	–
CSc1ccc(/C=C2/C(C)=C(CC(=O)O)c3cc(F)ccc32)cc1	-21.4% (inactive)	–
c1cc(C(c2ccc(OCC3CO3)cc2)c2ccc(OCC3CO3)cc2)ccc1OCC1CO1 (centres undefined)	-3.62% (inactive)	–
CC(C)(C)c1ccc(C(=O)CCCN2CCC(OC(c3ccccc3)c3ccccc3)CC2)cc1	-6.93% (inactive)	–
CCCCN(CCCC)c1ccc(C(=O)c2ccccc2C(=O)O)c(O)c1	-18.5% [at 95 µM] (inactive)	–
CCCC(c1cc(C(C)(C)C)c(O)cc1C)c1cc(C(C)(C)C)c(O)cc1C	–	27.6 µM (active)
CN(C/C=C/C#CC(C)(C)C)Cc1cccc2ccccc12	-2.76% (inactive)	–
O=C(Nc1ccc(Oc2ccc(Cl)cc2)c(Cl)c1)c1cc(I)cc(I)c1O	-5.02% (inactive)	–
N=C1N=C(N)c2ccccc21	5.1% (inactive)	–
Cc1nc(-c2ccc3c(c2)CCN(CCC2CCC(NC(=O)/C=C/c4ccc(F)cc4)CC2)CC3)no1 (centres undefined)	-19.9% [at 32.5 µM] (inactive)	–
CCCCCCCCCCCC[N+](C)(C)CCCCCCCCCCCC	–	27.3 µM (active)
CSc1ccc2c(c1)C(N1CCN(C)CC1)Cc1ccccc1S2 (centres undefined)	-20.3% (inactive)	–
Oc1ccc2cc(SSc3ccc4cc(O)ccc4c3)ccc2c1	0.486% (inactive)	–
CCCCCOC(=O)CCCC	9.43% (inactive)	–
Clc1ccc2n[nH]nc2c1	-7.52% (inactive)	–
CCc1cc(Cc2cc(CC)c(N)c(CC)c2)cc(CC)c1N	-11% (inactive)	–
CCCCCCCCn1sc(Cl)c(Cl)c1=O	-3.71% (inactive)	–
NNc1nc(-c2ccc([N+](=O)[O-])cc2)cs1	–	61.1 µM (active)

Molecular target: Androgen receptor (Homo sapiens) (UniProt P10275)
Assay: qHTS assay to identify small molecule antagonists of the androgen receptor (AR) signaling pathway using the MDA cell line (AID 743042; also: nearly all actives have a fitted effect of over 55% in size; also: potency is read from the fitted curve at half-maximal effect)
Conditions: MDA-kb2 AR-luc, MMTV luciferase, R1881 antagonist, 16 h; series mostly up to 70.3 µM; activity change, negative = inhibition: at the top concentration
How it was run: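 MDA-kb2 breast carcinoma cells carrying MMTV-luciferase (AR/GR responsive) were co-treated with compounds and the agonist R1881 for 16 h at 37C. Inhibition read as ONE-Glo luminescence; CellTiter-Fluor fluorescence measured in parallel for cytotoxicity.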

Compound	Potency	activity change, negative = inhibition
CCOC(=O)c1nc(C(Cl)(Cl)Cl)n(-c2ccc(Cl)cc2Cl)n1	68.6 µM (active)	–
CCCCCCCCCCCCCCCC(=O)OC[C@H](O)[C@H]1OC(=O)C(O)=C1O	inactive	–
Oc1ccc(N=Nc2ccccc2)cc1	–	-8.44% [at 95 µM] (inactive)
CSc1ccc(/C=C2/C(C)=C(CC(=O)O)c3cc(F)ccc32)cc1	–	8.99% (inactive)
CC(C)OC(=O)c1cc2c(OCC(O)CNC(C)(C)C)cccc2[nH]1 (centres undefined)	–	-15.7% (inactive)
Cc1nc(-c2ccc3c(c2)CCN(CCC2CCC(NC(=O)/C=C/c4ccc(F)cc4)CC2)CC3)no1 (centres undefined)	–	-2.87% [at 32.5 µM] (inactive)
CN(C)c1ccc(C2(c3ccc(N(C)C)cc3)OC(=O)c3cc(N(C)C)ccc32)cc1	–	-15% (inactive)
CC(C)=CCOc1ccc(/C=C/C(=O)c2ccc(OCC=C(C)C)cc2OCC(=O)O)cc1	–	12.1% (inactive)
NNc1nc(-c2ccc([N+](=O)[O-])cc2)cs1	48.6 µM (active)	–

System: not listed separately
Assay: qHTS assay to identify small molecule antagonists of the thyroid receptor (TR) signaling pathway - cell viability counter screen (AID 743064); also: nearly all actives have a fitted effect of over 50% in size; also: potency is read from the fitted curve at half-maximal effect
Conditions: GH3.TRE-Luc viability, CellTiter-Fluor, 24 h; series mostly up to 70.3 µM; activity change, negative = cytotoxic: at the top concentration
How it was run: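 Same-well viability check: GH3.TRE-Luc cells stimulated with 1 nM T3 alongside test compound for 23.5 h, followed by CellTiter-Fluor fluorescence.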

Compound	Potency	activity change, negative = cytotoxic
CCCCCCCCCCCC(=O)NCCCN(C)C	17.2 µM (active)	–
OCc1c[nH]c2ccccc12	62.9 µM (active)	–
CCCCCCCCCCCCCCCC(=O)OC[C@H](O)[C@H]1OC(=O)C(O)=C1O	inactive	–
Oc1ccc(N=Nc2ccccc2)cc1	49.2 µM (active)	–
c1cc(C(c2ccc(OCC3CO3)cc2)c2ccc(OCC3CO3)cc2)ccc1OCC1CO1 (centres undefined)	17.2 µM (active)	–
CC(C)OC(=O)c1cc2c(OCC(O)CNC(C)(C)C)cccc2[nH]1 (centres undefined)	13.3 µM (active)	–
CC[C@H]1O[C@]2(CC[C@@H]1C)C[C@@H]1C[C@@H](C/C=C(\C)C[C@@H](C)/C=C/C=C3\CO[C@@H]4[C@H](O)C(C)=C[C@@H](C(=O)O1)[C@]34O)O2	6.06 µM (active)	–
CCCCc1oc2ccc(NS(C)(=O)=O)cc2c1C(=O)c1ccc(OCCCN(CCCC)CCCC)cc1	10.6 µM (active)	–
CC(C)(C)c1ccc(C(=O)CCCN2CCC(OC(c3ccccc3)c3ccccc3)CC2)cc1	11.9 µM (active)	–
CCCCN(CCCC)c1ccc(C(=O)c2ccccc2C(=O)O)c(O)c1	55 µM (active)	–
CCCC(c1cc(C(C)(C)C)c(O)cc1C)c1cc(C(C)(C)C)c(O)cc1C	3.9 µM (active)	–
CC(C)(C)NC(=O)[C@@H]1C[C@@H]2CCCC[C@@H]2CN1C[C@@H](O)[C@H](Cc1ccccc1)NC(=O)[C@H](CC(N)=O)NC(=O)c1ccc2ccccc2n1	13.3 µM (active) and 24.7 µM (active)	–
Oc1c(Cl)cc(Cl)c2cccnc12	9.44 µM (active)	–
N=C1N=C(N)c2ccccc21	21.7 µM (active)	–
Cc1nc(-c2ccc3c(c2)CCN(CCC2CCC(NC(=O)/C=C/c4ccc(F)cc4)CC2)CC3)no1 (centres undefined)	10.9 µM (active)	–
CN(C)c1ccc(C2(c3ccc(N(C)C)cc3)OC(=O)c3cc(N(C)C)ccc32)cc1	–	-7.34% (inactive)

Compound	Potency	activity change, negative = cytotoxic
CCCCCCCCCCCC[N+](C)(C)CCCCCCCCCCCC	24.3 µM (active)	–
CC1(C)CCC(C)(C)c2cc(C(=O)Nc3ccc(C(=O)O)cc3)ccc21	68.6 µM (active)	–
CSc1ccc2c(c1)C(N1CCN(C)CC1)Cc1ccccc1S2 (centres undefined)	7.5 µM (active)	–
Oc1ccc2cc(SSc3ccc4cc(O)ccc4c3)ccc2c1	inactive and 61.1 µM (active)	–
CCCCC(CC)COP(=O)(O)OCC(CC)CCCC (centres undefined)	27.4 µM (active)	–
O=C(Nc1cccc(C(F)(F)F)c1)c1cc(Br)cc(Br)c1O	5.96 µM (active) and 2.43 µM (active)	–
Cc1ccc(O)c(C(C)(C)C)c1	17.2 µM (active) and inactive	–
Clc1ccc2n[nH]nc2c1	–	19.2% (inactive)
CCc1cc(Cc2cc(CC)c(N)c(CC)c2)cc(CC)c1N	68.6 µM (active)	–
CCCCCCCCn1sc(Cl)c(Cl)c1=O	27.3 µM (active)	–
CCCCCCCCS(=O)C(C)Cc1ccc2c(c1)OCO2 (centres undefined)	69.9 µM (active)	–
NNc1nc(-c2ccc([N+](=O)[O-])cc2)cs1	68.6 µM (active)	–
O=c1[nH]sc2ccccc12	5.45 µM (active)	–
CNCc1cc(F)ccc1Oc1ccc(Cl)c(Cl)c1	30.6 µM (active)	–
C/C=C1/C(=O)C[C@H]2[C@@H]3CCC4=CC(=O)CC[C@]4(C)[C@H]3CC[C@]12C	–	23% (inactive)
CCCCC(CC)COC(=O)c1ccccc1C(=O)O (centres undefined)	–	-19.5% [at 95 µM] (inactive)

From PubChem BioAssay (Tox21)
